Screens from PubChem.
Rows were chosen to be rich in hits. Some 10% of all compounds tested hit in one or more screens of this group.
HP1b binding inh: HTS for Inhibitors of HP1-beta Chromodomain Interactions with Methylated Histone Tails. Chromobox protein homolog 1 (Homo sapiens), P83916. AlphaScreen HP1-beta / biotin-H3K9me3 peptide binding. Potency, µM (series often up to 114 µM), hits mostly inhibitors. hit rate 0.56% among 390,000; also: nearly all actives have a fitted effect of over 70% in size
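AlphaScreen: HP1-beta (50 nM) preformed 30 min with biotin-H3(1-18)K9me3 peptide (50 nM) in PBS pH 7.4, 0.01% Tween-20. Compound added for 30 min at RT, then streptavidin donor/nickel chelate acceptor beads (10 ug/mL) for 30 min.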
BAZ2B block: qHTS Assay for Inhibitors of BAZ2B; Bromodomain adjacent to zinc finger domain protein 2B (Homo sapiens), Q9UIF8; AlphaScreen BAZ2B-H3K14Ac peptide displacement; Potency, µM (series often up to 114 µM), hits mostly inhibitors; hit rate 4.4% among 360,000; also: nearly all actives have a fitted effect of over 60% in size
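Protein-peptide AlphaScreen: BAZ2B 50 nM, b-H3K14Ac 50 nM, 1x PBS pH 7.4 + 0.01% Tween-20. Preincubation 30 min RT; cpd 30 min RT (top 110 uM); beads 20 min RT, light-protected.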
GLS inhibitor: qHTS for Inhibitors of Glutaminase (GLS) | AID 624170, 2012 | GLS enzymatic activity, qHTS titration | hit rate 0.21% among 410,000 | Potency, µM (top dose mostly 45.5 µM), actives largely listed as inhibitors
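Compounds were pin-transferred onto hKGA, after which L-glutamine (1 mM solution) and a detection mix of glutamate oxidase, HRP and Amplex Red were added. Initial and 30 min RT fluorescence reads were collected.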
JMJD2A Tudor: qHTS Assay for Inhibitors of JMJD2A-Tudor Domain | Potency, µM (top dose mostly 114 µM), usual class: inhibitors | Lysine-specific demethylase 4A (Homo sapiens), O75164 | hit rate 4.4% among 390,000 | AlphaScreen JMJD2A-Tudor / H3K4me3 peptide binding; also: nearly all actives have a fitted effect of over 50% in size
L3MBTL1 block: qHTS Assay for the Inhibitors of L3MBTL1 | AID 485360, 2010 | AlphaScreen L3MBTL1–H3K9me1 peptide binding | hit rate 0.66% among 230,000 | Potency, µM (highest dose often 57.1 µM), actives largely listed as inhibitors | Lethal(3)malignant brain tumor-like protein 1 (Homo sapiens), Q9Y468; also: nearly all actives have a fitted effect of over 60% in size
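L3MBTL1 (50 nM) pre-complexed 30 min with biotinylated H3(1-15)K9me1 peptide (75 nM), then compounds added for 30 min at room temperature; AlphaScreen streptavidin donor/nickel chelate acceptor beads (10 ug/mL final) read after 30 min dark incubation.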
G9a block: qHTS Assay for Inhibitors of Histone Lysine Methyltransferase G9a; Potency, µM (highest dose often 102 µM), usual class: inhibitors; hit rate 8.8% among 350,000; G9a H3K9 monomethylation, AlphaScreen, 2 h; also: nearly all actives have a fitted effect of over 75% in size
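AlphaScreen detection with an anti-monomethyl H3K9 antibody quantified product after a 2 h room-temperature reaction containing 500 nM biotinylated H3K9 peptide, 20 µM SAM and 20 nM enzyme, which had been preincubated 15 min with compound.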
A number is an active result; n = inactive; u = inconclusive; x = not tested or not shown; ! = a repeat was not active; [ ] = remark or other dose. Calls follow the shape of the dose curve; as a rule, active = well fitted curve in the direction sought with a large enough effect; inconclusive = small, poorly fitted or top-dose-only effect, or another doubt; inactive = no such curve, though single readings can be large; an effect the other way counts as inactive or inconclusive.

SMILES	HP1b binding inh	BAZ2B block	GLS inhibitor	JMJD2A Tudor	L3MBTL1 block	G9a block
CC(C)c1ccc(NC(=O)CN2C(=O)COc3ccc(S(=O)(=O)N4CCCCCC4)cc32)cc1	n	n	n	n	x	n
Cc1cc(C)c2c(N)c(C(=O)N3CCc4ccccc4C3)sc2n1	n	n	n	n	n	70.8µM
CC(C)=NOc1nc(N(C)C)nc(N2CCOCC2)n1	n	n	n	56.2µM	n	n
COc1cc(C(=O)Nc2ccc(Nc3ccccc3)cc2)cc(OC)c1OC	n	u	n	u	n	50µM
C#C[C@]1(O)CC[C@H]2C3CCC4=Cc5oncc5CC4(C)C3CCC21C (stereo not given in full)	x	x	x	x	x	n[12.7 µM]
CCCNC(=O)Cn1c(SCc2ccccc2C)nc2ccncc21	n	x	x	n	x	x
Cc1ccc(-n2c(=O)c3c4c(sc3n(Cc3ccccc3C)c2=O)CCC4)cc1C	n	n	n	n	x	n
O=C(COc1ccccc1)N1N=C(c2cccnc2)CC1(O)C(F)(F)F (stereo not given)	n	n	n	n	n	50µM
C=CCn1c(O)c(N=NC(=S)Nc2ccc(OC)c(Cl)c2)c2ccccc21	u	7.94µM	n	u	n	35.5µM
O=S(=O)(c1ccc(F)cc1)N1CCN(c2nc(-c3ccc(F)cc3)nc3cc(Cl)ccc23)CC1	n	x	x	n	x	x
O=C(Nc1nnc(SCC(=O)N2CCCC2)s1)C1CC(=O)N(c2ccc(F)cc2)C1 (stereo not given)	n	n	n	n	x	20µM
CCCCOC(=O)Sc1nc2ccccc2o1	n	n	n	n	n	25.1µM
O=C1NN(c2ccccc2)C(=O)C1=Cc1ccccc1O	x	x	n	x	x	x
COc1cc(-c2ccc3ncnc(NCC4CCCO4)c3c2)cc(OC)c1OC (stereo not given)	x	x	x	n	x	x
CCc1cc(C(=O)N(CCCOC)c2c(N)n(Cc3ccccc3)c(=O)[nH]c2=O)sc1C	n	n	n	n	n	12.6µM
CC1=C(C(=O)NCc2ccc(C)cc2)C2(CCCCC2)OC1=O	n	n	n	n	x	n
CCNc1ncc2nc(-c3ccccc3)c(=O)n(Cc3cccs3)c2n1	x	x	x	x	x	n[0.501 µM]
O=C(c1cccc(N2C(=O)C3C4C=CC(C4)C3C2=O)c1)N1CCCCCC1 (stereo not given)	n	n	n	n	x	1.3µM
Cc1nn(CC(=O)NCCc2ccc(Cl)cc2)c(=O)c2cc3cc(F)ccc3n12	n	n	n	n	x	n
COc1ccc(NC(=O)C(c2cc3c(cc2[N+](=O)[O-])OCO3)N(C)Cc2ccccc2)cc1 (stereo not given)	u	u	n	u	n	79µM
Cc1ccnc(NC(=O)c2ccc([N+](=O)[O-])o2)c1	n	56µM	u	n	n	n[12.7 µM]
Nc1ccn([C@@H]2O[C@H](CO)[C@@H](O)C2O)c(=O)n1 (stereo not given in full)	n	n	n	n	x	11µM!
COC(=O)c1ccc2c(=O)n(CCCCCC(=O)NCCc3ccc(Cl)cc3)c(=O)[nH]c2c1	n	n	n	n	x	n
COC(=O)c1c(C(=O)OC)c2cccc3cc(-c4ccccc4)c4ccc1c4n32	u	2.5µM	n	8.9µM	x	u
O=C(O)c1ccc(-c2sc(Nc3ccccc3)n[n+]2-c2ccccc2)cc1	n	u	n	45µM	n	x
SMILES	HP1b binding inh	BAZ2B block	GLS inhibitor	JMJD2A Tudor	L3MBTL1 block	G9a block
CN(C)C(CNC(C(=O)Nc1ccc([N+](=O)[O-])cc1Br)c1ccccc1)c1ccccc1 (stereo not given)	u	x	n	35µM	n	u
COc1ccc(C(=O)/C(=C/O)N=Nc2ccc(F)cc2)cc1	n	31.6µM	n	56.2µM	u	u
CC(C)[C@H](NC(=O)c1ccccc1)C(=O)Nc1cccc(S(=O)(=O)N2CCOCC2)c1	n	n	n	n	n	u
COCCSc1ccccc1C(=O)NCc1ccc(S(N)(=O)=O)cc1	n	n	n	n	x	45µM
O=C(O)c1cccc(NC(=S)NC(NC(=O)c2cccc([N+](=O)[O-])c2)C(Cl)(Cl)Cl)c1 (stereo not given)	n	n	n	n	x	50.1µM
Cc1nn2c(C)c(C(=O)NCC(C)c3ccccc3)cnc2c1-c1ccccc1 (stereo not given)	n	n	n	n	x	n
CCn1c(CN2CCC(C)CC2)nc2cc(NC(=O)c3ccc([N+](=O)[O-])cc3)ccc21	n	n	n	n	x	n
C=CCN1CCN(C(c2ccc(Cl)cc2)c2nnnn2CCc2ccc(OC)c(OC)c2)CC1 (stereo not given)	n	n	n	n	n	n
Cc1ccc(-c2c(C)n3c4c(=O)n(C)c(=O)n(C)c4nc3n2CCCO)cc1	n	u	n	n	x	u
COc1ccc(Cl)cc1NS(=O)(=O)c1ccc2c(c1)NC(=O)CC(=O)N2	n	n	n	n	x	n
COc1ccccc1OCC(=O)NCc1ccco1	n	n	n	n	n	56.2µM
Cc1cc(C)nc(/N=C2\NC(=O)CC(C(=O)O)N2c2ccc(F)c(Cl)c2)n1 (stereo not given)	x	n	x	x	n	n
CC1CC=CC2C1C(=O)N(Cc1ccccc1)C2c1ccc(-c2cc3ccccc3s2)cc1F (stereo not given)	n	x	x	n	x	x
COc1cc(C(=O)COC(=O)c2cc([N+](=O)[O-])ccc2N2CCOCC2)ccc1OC(F)F	n	n	n	n	n	32µM
CC(NC(=O)Nc1cc(Cl)ccc1Cl)c1c(-n2cccc2)sc2c1CCCC2 (stereo not given)	n	n	n	n	x	n
CCOc1ccc(/C(CCC(=O)O)=N/NC(=S)NC(C)C)cc1	n	n	n	n	n	22.4µM
CC(=O)Nc1ccc(NC(=O)C2(c3cccs3)CCOCC2)cc1	n	n	n	44.7µM	x	n
O=C(Cn1nnc(-c2ccc(Cl)cc2)n1)NCc1ccco1	n	50µM	n	n	n[11.4 µM]	u
Cc1cccc(-n2c(=O)c3c(c4cc(C)ccc4n3C)n(Cc3ccccc3F)c2=O)c1	n	n	n	n	x	n
Cc1ccc(-c2ccc(/C=C3\SC(N4CCOCC4)=NC3=O)o2)cc1	n	x	u	n[11.4 µM]	x	31.6µM
COc1ccc(CC(=O)Nc2nc3c(s2)CC(C(C)(C)C)CC3)cc1 (stereo not given)	n	n	n	n	x	n
O=C(c1ccccc1Cl)N1CCCCC1CCN1CCCCC1 (stereo not given)	n	n	n	n	x	n
CCc1ccc(NC(=O)c2cc(-c3ccc(OC)cc3)on2)cc1	n	56µM	n	n	x	n
O=C(Nc1ccc(F)cc1F)c1ccc2c(c1)CCN2S(=O)(=O)c1ccc(Cl)cc1	n	n	n	n	x	n
